Experimental data: PubChem BioAssay AID623865 (Southern Research Specialized Biocontainment Screening …, 2012)
Active and inactive are the calls of the source. No rule for the calls is given here.

Experiment: antiviral activity against WNV-induced cytopathicity – cell-based, secondary screen, flavivirus guanylyltransferase probe project (AID 623865)
Conditions: West Nile virus CPE inhibition assay; series mostly up to 50 µM; CPE inhibition: at the top concentration

CPE inhibition, inactive:
O=C(O)CSc1cc(NS(=O)(=O)c2ccc(Cl)cc2)c2ccccc2c1O 1.89%
O=C(O)CSc1cc(NS(=O)(=O)c2ccc(Br)cc2)c2ccccc2c1O 1.32%
O=[N+]([O-])c1cccc(S(=O)(=O)Nc2cc(SCc3ccccc3)c(O)c3ccccc23)c1 2.16%
Cn1c(=O)c2[nH]c(-c3ccccc3)c(O)c2n(C)c1=O 2.6%
Cc1ccc(S(=O)(=O)Nc2cc(Sc3nc(C)cc(C)n3)c(O)c3ccccc23)cc1 0.88%
O=S(=O)(Nc1cc(Sc2ccccc2)c(O)c2ccccc12)c1ccc(F)cc1 1.58%
O=[N+]([O-])c1cccc(S(=O)(=O)Nc2cc(Sc3nc4ccccc4s3)c(O)c3ccccc23)c1 1.19%
O=C(O)CSc1cc(NS(=O)(=O)c2ccc(F)cc2)c2ccccc2c1O 6.24%
Cc1cc(C)c(S(=O)(=O)Nc2cc(SCC(=O)O)c(O)c3ccccc23)c(C)c1 1.97%
COc1ccc(OC)c(S(=O)(=O)Nc2cc(SCC(=O)O)c(O)c3ccccc23)c1 4.21%
Cn1c(=O)c2[nH]c(-c3ccc(Cl)cc3)c(O)c2n(C)c1=O 2.76%
O=S(=O)(Nc1cc(Sc2ncn[nH]2)c(O)c2ccccc12)c1ccc(F)cc1 0.42%
Cc1cc(F)ccc1S(=O)(=O)Nc1cc(SCC(=O)O)c(O)c2ccccc12 5.52%
O=C(O)CSc1cc(NS(=O)(=O)c2cccc3cccnc23)c2ccccc2c1O 3.3%
O=C(O)CSc1cc(NS(=O)(=O)c2cccc([N+](=O)[O-])c2)c2ccccc2c1O 1.51%
O=S(=O)(Nc1cc(SCc2ccccc2)c(O)c2ccccc12)c1ccc(Cl)cc1 1.23%
O=S(=O)(Nc1cc(Cl)c(O)c2ccccc12)c1ccc(F)cc1 1.6%
Cc1ccc(S(=O)(=O)Nc2cc(SCC(=O)O)c(O)c3ccccc23)cc1 3.27%
